Data as given in PubChem BioAssay.
Results filed as inconclusive are left out. The source made the active and inactive calls. Unless noted, no stated cut-off is given here; in the data, active means inhibition above about 80%; inactive means the rest.

Legend:
[1] = growth inhibition of DIPG glioma cells, dose response, cell-based, SU-DIPG-XVII, MIPE5.0, CellTiter-Glo, qHTS (AID 1347060; cut-off not given, nearly all actives have AC50 up to about 26 µM); conditions: SU-DIPG-XVII viability, CellTiter-Glo ATP luminescence
[2] = growth inhibition of DIPG glioma cells, dose response, cell-based, SU-DIPG-XIII, MIPE5.0, CellTiter-Glo, qHTS (AID 1347064; cut-off not given, nearly all actives have AC50 up to about 23 µM); conditions: SU-DIPG-XIII viability, CellTiter-Glo ATP luminescence
[3] = viability loss in pontine glioma line – cell-based, SU-DIPG-XXV, MIPE5.0, CellTiter-Glo, qHTS, dose response (AID 1347065; cut-off not given, nearly all actives have AC50 up to about 26 µM;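 further: cells exposed to compound for 48 hours before ATP readout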); conditions: CellTiter-Glo ATP luminescence
[4] = JHH-DIPG-1 glioma cell viability, MIPE5.0 library, CellTiter-Glo luminescence, qHTS (AID 1347067; cut-off not given, nearly all actives have AC50 up to about 26 µM;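 further: cells exposed to compound for 48 hours before readout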); conditions: JHH-DIPG-1 glioma viability, CellTiter-Glo ATP luminescence
[5] = SU-DIPG-XXV glioma cell viability, MIPE5.0 library, qHTS (AID 1347068; cut-off not given, nearly all actives have IC50 up to about 30 µM)
[6] = LFS_MB_P medulloblastoma growth inhibition, cell-based, chromothripsis tumors, cisplatin or BGB combos (AID 1671449); conditions: LFS_MB_P medulloblastoma cells;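 further: cells exposed for 96 hours; 0% = vehicle DMSO and 100% = killing by high DMSO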
[7] = HDN33 neuroblastoma growth inhibition, cell-based, chromothripsis tumors, cisplatin or BGB combos (AID 1671450); conditions: HDN33 neuroblastoma cells, stronger effect = higher value;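 further: cells exposed to compound for four days; 0% = vehicle DMSO and 100% = cell killing by high DMSO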
[8] = ICB984 medulloblastoma cell growth inhibition, synergistic combos for chromothripsis tumors, cisplatin or BGB combos (AID 1671451; call rule not given here;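 further: cells exposed for 96 hours before readout; 0% = vehicle DMSO and 100% = killing by high DMSO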); conditions: ICB984 medulloblastoma cells, drug combinations, stronger effect = higher value
[9] = LFS_MB_1R medulloblastoma cell growth inhibition, synergistic combos for chromothripsis tumors, cisplatin or BGB combos (AID 1671452); conditions: LFS_MB_1R medulloblastoma cells, stronger effect = higher value;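 further: cells exposed for 96 hours before readout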
[10] = HTB85 osteosarcoma cell growth inhibition, synergistic combos for chromothripsis tumors, BGB or cisplatin IC20 combos (AID 1671453); conditions: HTB85 osteosarcoma cells, drug combinations, stronger effect = higher value;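 further: cells exposed for 96 hours before readout; 0% = vehicle DMSO and 100% = high DMSO killing control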
[11] = CRL2098 osteosarcoma cell growth inhibition, synergistic combos for chromothripsis tumors, BGB or cisplatin IC20 combos (AID 1671454); conditions: CRL2098 osteosarcoma cells, drug combinations, stronger effect = higher value;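 further: cells exposed for 96 h before readout; 0% = vehicle DMSO and 100% = killing by high DMSO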
[12] = HD-MB03 medulloblastoma cell growth inhibition, synergistic combos for chromothripsis tumors, BGB or cisplatin IC20 combos (AID 1671455; in the data active means inhibition above about 83%;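 further: 0% = vehicle DMSO and 100% = high DMSO as cytotoxic control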); conditions: HD-MB03 medulloblastoma cells, stronger effect = higher value
[13] = UWB1.289 ovarian carcinoma cell growth inhibition, synergistic combos for chromothripsis tumors, BGB or cisplatin combos (AID 1671456); conditions: UWB1.289 ovarian carcinoma cells, stronger effect = higher value;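 further: cells exposed to compound for four days; 0% = vehicle DMSO and 100% = killing by high DMSO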
[14] = MDA-MB-436 breast carcinoma cell growth inhibition, synergistic combos for chromothripsis tumors, BGB or cisplatin combos (AID 1671458; call rule not given here;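 further: cells exposed for 96 hours; 0% = vehicle DMSO and 100% = killing by high DMSO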); conditions: MDA-MB-436 breast carcinoma growth inhibition, drug combinations, stronger effect = higher value
[15] = growth inhibition of BT084 medulloblastoma cells, cell-based, ICGC_MB145, cisplatin and BGB IC40 combos (AID 1671461); conditions: drug combinations, stronger effect = higher value;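 further: cells exposed to drugs for 96 hours; 0% = vehicle DMSO and 100% = high DMSO full killing control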
[16] = growth inhibition of RCMB18 medulloblastoma cells, cell-based, cisplatin and BGB IC40 combos (AID 1671462); conditions: stronger effect = higher value;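 further: cells exposed to compound for four days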
[17] = growth inhibition of CRL1545 osteosarcoma cells, cell-based, cisplatin and BGB IC20 combos (AID 1671464); conditions: stronger effect = higher value;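 further: cells exposed to compound for 96 hours before readout; 0% = vehicle DMSO and 100% = high DMSO killing control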
[18] = measured here: combination with BGB IC40, at 0.05 µM
[19] = measured here: with BGB IC20 combination, at 0.5 µM
[20] = measured here: with cisplatin IC20 combination, at 0.5 µM
[21] = measured here: combination with cisplatin, at 0.5 µM

Question: For `C=C1[C@H](CO)[C@@H](O)C[C@@H]1n1cnc2c(=O)[nH]c(N)nc21`, which outcome [1] is on record?
Answer: inactive

Question: And the outcome [2]?
Answer: inactive

Question: What about the outcome [3] of the same compound?
Answer: inactive

Question: And the outcome [4]?
Answer: inactive

Question: What about the outcome [5] of the same compound?
Answer: inactive

Question: What about the inhibition ([6]; at 0.5 µM, stronger effect = higher value) of the same compound?
Answer: -21.8% (inactive)

Question: And the inhibition ([6]; measured here: combination with BGB IC20, at 0.005 µM)?
Answer: 5.29%

Question: And the inhibition ([6]; measured here: combination with BGB IC40, at 0.005 µM)?
Answer: 73.1%

Question: What about the inhibition [6, 18] of the same compound?
Answer: 2.38%

Question: And the inhibition ([6]; measured here: combination with cisplatin, at 0.5 µM, stronger effect = higher value)?
Answer: -17.3%

Question: What about the inhibition ([6]; measured here: combination with cisplatin, at 5 µM, stronger effect = higher value) of the same compound?
Answer: -13.1%

Question: What about the inhibition ([7]; BGB combo, at 5 µM) of the same compound?
Answer: -36.2%

Question: What about the inhibition ([7]; at 0.5 µM) of the same compound?
Answer: -7.93% (inactive)

Question: And the inhibition ([7]; cisplatin combo, at 5 µM)?
Answer: -16.1%

Question: What about the inhibition [7, 19] of the same compound?
Answer: -13.1%

Question: And the inhibition [7, 20]?
Answer: -0.869%

Question: What about the inhibition ([7]; single agent, at 5 µM) of the same compound?
Answer: -23.6%

Question: What about the inhibition ([8]; BGB IC20 combo, at 0.005 µM) of the same compound?
Answer: -16%

Question: And the inhibition ([8]; BGB IC40 combo, at 0.005 µM)?
Answer: -1.32%

Question: And the inhibition ([8]; BGB IC40 combo, at 0.05 µM)?
Answer: -29.5%

Question: What about the inhibition ([8]; at 0.5 µM) of the same compound?
Answer: -11.2% (inactive)

Question: And the inhibition ([8]; cisplatin combo, at 0.05 µM)?
Answer: -36.2%

Question: What about the inhibition ([8]; cisplatin combo, at 0.5 µM) of the same compound?
Answer: -7.79%

Question: What about the inhibition ([8]; cisplatin combo, at 5 µM) of the same compound?
Answer: -2.87%

Question: And the inhibition ([8]; measured here: 5 uM single agent, at 5 µM)?
Answer: -12.5%

Question: And the inhibition ([9]; at 0.5 µM)?
Answer: -2.98% (inactive)

Question: What about the inhibition [9, 18] of the same compound?
Answer: -6.72%

Question: What about the inhibition [9, 21] of the same compound?
Answer: -9.39%

Question: And the inhibition ([9]; measured here: combination with cisplatin, at 5 µM)?
Answer: 13.9%

Question: And the inhibition ([10]; at 0.5 µM)?
Answer: -14.3% (inactive)

Question: What about the inhibition ([10]; measured here: with BGB IC20, at 0.5 µM) of the same compound?
Answer: -14.3%

Question: And the inhibition ([10]; measured here: with BGB IC20, at 5 µM)?
Answer: -13%

Question: And the inhibition ([10]; measured here: with cisplatin IC20, at 0.5 µM)?
Answer: -20.6%

Question: What about the inhibition ([10]; measured here: with cisplatin IC20, at 5 µM) of the same compound?
Answer: -13.2%

Question: What about the inhibition ([10]; single agent, at 5 µM) of the same compound?
Answer: -13%

Question: What about the inhibition ([11]; at 0.5 µM) of the same compound?
Answer: -23% (inactive)

Question: And the inhibition ([11]; measured here: combination with BGB at IC20, at 0.5 µM)?
Answer: -65.5%

Question: What about the inhibition ([11]; measured here: combination with cisplatin at IC20, at 0.5 µM) of the same compound?
Answer: -29.3%

Question: And the inhibition ([12]; at 0.5 µM)?
Answer: 0.83% (inactive)

Question: And the inhibition ([12]; measured here: combo with BGB at IC20, at 0.5 µM)?
Answer: -0.76%

Question: What about the inhibition ([12]; measured here: combo with cisplatin at IC20, at 0.5 µM) of the same compound?
Answer: -1.27%

Question: What about the inhibition ([13]; at 0.5 µM) of the same compound?
Answer: -8.13% (inactive)

Question: What about the inhibition ([13]; measured here: inhibition with BGB combination, at 0.05 µM) of the same compound?
Answer: 1.38%

Question: And the inhibition ([13]; measured here: inhibition with cisplatin combination, at 0.05 µM)?
Answer: -3.75%

Question: And the inhibition ([14]; at 0.5 µM)?
Answer: -0.47% (inactive)

Question: What about the inhibition ([14]; measured here: BGB combination, at 0.5 µM) of the same compound?
Answer: -0.92%

Question: What about the inhibition ([14]; measured here: BGB combination, at 5 µM) of the same compound?
Answer: -0.668%

Question: And the inhibition ([14]; measured here: cisplatin combination, at 0.5 µM)?
Answer: 0.06%

Question: What about the inhibition ([14]; measured here: cisplatin combination, at 5 µM) of the same compound?
Answer: -10.2%

Question: What about the inhibition ([15]; at 0.5 µM) of the same compound?
Answer: 4.2% (inactive)

Question: And the inhibition ([15]; cisplatin combination, at 0.5 µM)?
Answer: 2.02%

Question: What about the inhibition ([15]; cisplatin combination, at 5 µM) of the same compound?
Answer: -20%

Question: And the inhibition ([15]; measured here: BGB IC40 combination 0.05 uM, at 0.05 µM)?
Answer: -15.2%

Question: And the inhibition ([15]; single agent, at 5 µM)?
Answer: 6.8%

Question: And the inhibition ([16]; at 0.5 µM)?
Answer: -7.97% (inactive)

Question: What about the inhibition ([16]; cisplatin combo, at 5 µM) of the same compound?
Answer: 3.9%

Question: What about the inhibition ([16]; measured here: BGB IC40 combination, at 0.05 µM) of the same compound?
Answer: -6.21%

Question: And the inhibition [16, 21]?
Answer: -17.4%

Question: What about the inhibition ([16]; single agent, at 5 µM) of the same compound?
Answer: -2.06%

Question: And the inhibition ([17]; at 0.5 µM)?
Answer: -6.46% (inactive)

Question: And the inhibition [17, 19]?
Answer: -39.9%

Question: What about the inhibition [17, 20] of the same compound?
Answer: 8.8%

Question: What about the inhibition ([17]; single agent, at 0.05 µM) of the same compound?
Answer: 4.9%

Question: What about the inhibition ([17]; single agent, at 5 µM) of the same compound?
Answer: -41.7%
